For 13 compounds, growth results are on record in PubChem BioAssay (NCI).

About 83,000 compounds went through this panel and 20% of them were active in at least one assay; those are over-represented in the sample as a whole.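 Treatment: one concentration, 48 hours, 96-well format. Scoring: percent growth, with anything below 10 considered active.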 A number with no mark means an inactive call. Calls of active or inactive are those of the source.

Among the test systems are NCI-H23 lung; NCI-H226 lung; NCI-H322M lung; HOP-62 NSCLC; NCI-H460 lung; HOP-92 NSCLC; NCI-H522 lung; A549/ATCC NSCLC; 786-0 renal; COLO 205 colon.
Experiment in all cases: NCI-60 one-dose screen, 48 h (100 = growth as untreated, 0 = no growth, -100 = all killed)
Holding throughout (conditions): 10 µM unless noted

For `CC(C)(C)c1cc(-c2nc3ccc(N4CCN(CCO)CC4)cc3[nH]2)cc(C(C)(C)C)c1O`, the growth with NCI-H23 lung is 96.3%; in the test with NCI-H226 lung, 99%; in the test on NCI-H322M lung, 82.3%; in the test on HOP-62 NSCLC it was 72.6%; in the test on NCI-H460 lung, 4.48% (active); in the test with HOP-92 NSCLC, 45.2%. In addition, the growth with NCI-H522 lung was 74%; in the test with A549/ATCC NSCLC it was 43.1%; in the test on 786-0 renal, 52%; with COLO 205 colon it was -57.2% (active).
Consider `COc1cc(/C=C2\CCCC3=C2N=C2SC(C)=NN2C3c2cc(OC)c(OC)c(OC)c2)cc(OC)c1OC` (stereo not given), for which the growth with NCI-H23 lung is 23.2%; in the test with NCI-H226 lung, 27.7%; in the test on NCI-H322M lung, 28.5%; in the test with HOP-62 NSCLC, -0.72% (active); in the test with NCI-H460 lung, -13.9% (active); in the test with HOP-92 NSCLC it was 91.9%. In addition, the growth with NCI-H522 lung was 81%; with A549/ATCC NSCLC, 39.9%; in the test with 786-0 renal, 34.5%; in the test on COLO 205 colon, 19.2%.
`COc1cc(-c2csc(NC(=O)Nc3ccc(Cl)cc3Cl)n2)cc(OC)c1OC`: the growth in the test with NCI-H23 lung was 42.7%; with NCI-H226 lung it was 43.8%; in the test with NCI-H322M lung, 30.8%; in the test on HOP-62 NSCLC, 38.7%; in the test with NCI-H460 lung, 10.3%; in the test with HOP-92 NSCLC it was 44%. Besides, the growth in the test with NCI-H522 lung is 21.4%; in the test with A549/ATCC NSCLC it was 25.5%; with 786-0 renal, 33%; in the test on COLO 205 colon, 36.5%.
As to `CCOC(=O)CC(C#N)(CC(=O)OCC)C(=O)OCC`, the growth is 106% with NCI-H23 lung; 94.5% with NCI-H226 lung; 112% in the test on NCI-H322M lung; 117% in the test on HOP-62 NSCLC; 115% with NCI-H460 lung; 68% with HOP-92 NSCLC. The growth is 114% with NCI-H522 lung, 84.6% in the test on A549/ATCC NSCLC, 104% in the test with 786-0 renal and 116% in the test with COLO 205 colon.
Regarding `CCNc1nc(N2CC(=O)Nc3cc(OC)ccc32)c2ccccc2n1`, the growth with NCI-H23 lung was 3.23% (active); with NCI-H226 lung it was 50.3%; in the test with NCI-H322M lung it was 36.6%; in the test with HOP-62 NSCLC it was 25.5%; in the test with NCI-H460 lung, -5.18% (active); in the test with HOP-92 NSCLC, -2.59% (active). The growth is -8.1% (active) in the test on NCI-H522 lung, 20.4% in the test on A549/ATCC NSCLC, 12% with 786-0 renal and -48.4% (active) in the test on COLO 205 colon.
For `CC1Cc2c(N(C)C)ncnc2N(C)c2ccc(Cl)cc21` (stereo not given), the growth in the test with NCI-H23 lung is 50.1%; in the test with NCI-H226 lung it was 85.6%; in the test on NCI-H322M lung, 73.2%; with HOP-62 NSCLC, 41.9%; in the test on NCI-H460 lung it was 14.5%; with HOP-92 NSCLC, 58%. Also, the growth with NCI-H522 lung is 13.4%; in the test on A549/ATCC NSCLC, 55.8%; in the test on 786-0 renal, 31.1%; with COLO 205 colon it was 36%.
Regarding `COc1ccc2c(c1)C(C)Cc1c(N(C)C)ncnc1N2C` (stereo not given), the growth is 52.7% with NCI-H23 lung; 81.6% with NCI-H226 lung; 53.9% with NCI-H322M lung; 35.5% with HOP-62 NSCLC; 16.1% in the test with NCI-H460 lung; 50.5% in the test with HOP-92 NSCLC. The growth with NCI-H522 lung was -0.111% (active); in the test on A549/ATCC NSCLC, 50.5%; with 786-0 renal, 33%; in the test on COLO 205 colon, 15.8%.
In the case of `COc1cc(CNC(=O)CSc2nc3ccccc3c(=O)n2Cc2cc(OC)c(OC)c(OC)c2)cc(OC)c1OC`, the growth with NCI-H23 lung is 105%; in the test on NCI-H226 lung, 94.5%; in the test on NCI-H322M lung, 95.4%; with HOP-62 NSCLC it was 94%; in the test on NCI-H460 lung, 108%; with HOP-92 NSCLC, 106%. Further, the growth is 81.2% in the test on NCI-H522 lung, 97% in the test on A549/ATCC NSCLC, 101% with 786-0 renal and 105% in the test on COLO 205 colon.
As to `COc1cc(-n2nc(C(=O)Nc3ccc(C(=O)O)cc3)nc2-c2ccccc2)cc(OC)c1OC`, the growth was 97.4% in the test on NCI-H23 lung; 103% with NCI-H226 lung; 24.5% in the test with NCI-H322M lung; 85.1% in the test with HOP-62 NSCLC; 115% in the test on NCI-H460 lung; 83.5% in the test on HOP-92 NSCLC. Also, the growth in the test with NCI-H522 lung is 55.9%; in the test on A549/ATCC NSCLC, 74.7%; in the test on 786-0 renal, 92.1%; in the test with COLO 205 colon, 104%.
Take `O=C(/C=C/CN1CCOCC1)Nc1cc2c(Nc3cccc(Cl)c3F)ncnc2cc1OCCOC(F)F`: the growth in the test with NCI-H23 lung was 85.4%; in the test on NCI-H226 lung, 80.1%; with NCI-H322M lung, 4.9% (active); in the test on HOP-62 NSCLC it was 70.5%; with NCI-H460 lung it was 93%; in the test on HOP-92 NSCLC it was 18.9%. For the same compound, the growth in the test with NCI-H522 lung is 6.03% (active); with A549/ATCC NSCLC, 52.7%; with 786-0 renal, 53.4%; in the test on COLO 205 colon, 95.1%.
With `c1ccc(CCn2nnc3c(Nc4ccc(N5CCOCC5)cc4)ncnc32)cc1`, the growth with NCI-H23 lung was 102%; in the test on NCI-H226 lung, 90.2%; with NCI-H322M lung, 106%; in the test with HOP-62 NSCLC it was 91.1%; in the test on NCI-H460 lung, 89%; with HOP-92 NSCLC, -2.53% (active). Also, the growth in the test with NCI-H522 lung is 80.2%; in the test with A549/ATCC NSCLC, 74.1%; in the test with 786-0 renal it was 87.1%; in the test with COLO 205 colon, 90.1%.
For `CN=S(=O)(NC(=O)c1ccc(Cl)cc1Cl)c1ccc(Br)s1` (stereo not given), the growth was 104% in the test on NCI-H23 lung; 93.8% in the test with NCI-H226 lung; 113% in the test with NCI-H322M lung; 105% in the test with HOP-62 NSCLC; 98.6% in the test with NCI-H460 lung; 65.9% with HOP-92 NSCLC. Also, the growth with NCI-H522 lung is 102%; with A549/ATCC NSCLC it was 89.5%; in the test with 786-0 renal it was 105%; with COLO 205 colon it was 121%.
Consider `O=C(N/N=C/c1c(Cl)cccc1Cl)c1ccccc1Nc1ccnc(C(F)(F)F)c1`, for which the growth in the test on NCI-H23 lung is 46%; with NCI-H226 lung, 65.2%; in the test with NCI-H322M lung, 58.6%; with HOP-62 NSCLC, 67.2%; in the test with NCI-H460 lung it was 36.1%; in the test with HOP-92 NSCLC, 71.5%. The growth with NCI-H522 lung was 52.6%; in the test on A549/ATCC NSCLC it was 49.2%; in the test on 786-0 renal, 75%; in the test on COLO 205 colon, 94.7%.
